The panel holds about 79,000 compounds, 15% with a hit somewhere; the sample as a whole holds those more often. Active and inactive are the calls of the source. Rule as the data show it: active = growth inhibition above about 70%; inactive = the rest.
Experiments:
[1] = NCI Yeast Anticancer Drug Screen. Data for the rad50 strain (AID 155);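 also: 0% = growth of vehicle-only cultures of the same strain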; details: S. cerevisiae rad50 strain growth inhibition, active compounds read high; at 50.0 µM unless noted
Method in brief: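 A DNA repair-deficient yeast mutant serves as the test organism; compound-induced growth inhibition is calculated against vehicle-treated cells.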

[2] = NCI Yeast Anticancer Drug Screen. Data for the sgs1 mgt1 strain (AID 161);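 also: 0% = growth of cultures given vehicle only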; details: S. cerevisiae sgs1 mgt1 strain, active compounds read high
Method in brief: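 Read-out: growth inhibition vs vehicle controls. Cells: mutant yeast strain deficient in DNA damage repair.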

[3] = NCI Yeast Anticancer Drug Screen. Data for the cln2 rad14 strain (AID 165);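 also: 0% = growth equal to vehicle treated cultures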; details: S. cerevisiae cln2 rad14 strain, active compounds read high
Method in brief: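 Compounds are applied to the cln2 rad14 yeast strain, and growth is then compared with that of vehicle-treated cultures to give inhibition.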

[4] = NCI Yeast Anticancer Drug Screen. Data for the bub3 strain (AID 167); details: S. cerevisiae bub3 mutant strain, active compounds read high
Method in brief: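 Inhibition values come from growth of compound-treated mutant yeast normalised to vehicle-treated controls.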

[5] = NCI Yeast Anticancer Drug Screen. Data for the mlh1 rad18 strain (AID 175); details: S. cerevisiae mlh1 rad18 strain growth inhibition, active compounds read high
Method in brief: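 Read-out is yeast growth inhibition, calculated against vehicle-only controls. The compound was applied to a strain engineered with DNA damage repair alterations.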

[6] = NCI Yeast Anticancer Drug Screen. Data for the mec2-1 strain (AID 157); details: S. cerevisiae mec2-1 strain, active compounds read high
Method in brief: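 Strain: mec2-1 (DNA repair/cell cycle alteration). Compound exposure, then growth measured; inhibition expressed relative to vehicle.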

[7] = at 5.0 µM (retest, dose inferred, filed as 0.5)
[8] = at 50.0 µM (retest, dose inferred, filed as 5.0)

Measured: growth inhibition

Cn1ccn(C2CCCCC2)c1=O
inactive: [1] 3.35% | [2]; at 50.0 µM unless noted -0.25% | [3]; at 50.0 µM unless noted -12.3% | [4]; at 50.0 µM unless noted 35% | [5]; at 50.0 µM unless noted 7.95%

CC(C)OC(=O)Oc1cccc(OC(=O)OC(C)C)c1
inactive: [1] 3.15% | [2]; at 50.0 µM unless noted 2.15% | [3]; at 50.0 µM unless noted 6.95% | [4]; at 50.0 µM unless noted 8.5% | [5]; at 50.0 µM unless noted 9.3%

NNc1nc(N2CCCCC2)c2[nH]cnc2n1
inactive: [1] 1.1% | [2]; at 50.0 µM unless noted -5.6% | [3]; at 50.0 µM unless noted 0.1% | [4]; at 50.0 µM unless noted 11.8% | [5]; at 50.0 µM unless noted 4.95%

COc1cc2c(c(OC)c1OC)-c1ccc(SC)c(=O)cc1[C@@H](NC(=O)CCl)CC2
inactive: [1] -2.1% | [2]; at 50.0 µM unless noted 0.5% | [3]; at 50.0 µM unless noted 6.85% | [4]; at 50.0 µM unless noted 16.6% | [5]; at 50.0 µM unless noted 15.6%

O=C(CCC(=O)c1ccccc1)NCc1ccccc1
inactive: [1] 11.2% | [2]; at 50.0 µM unless noted 4.4% | [3]; at 50.0 µM unless noted 5.55% | [4]; at 50.0 µM unless noted 6.5% | [5]; at 50.0 µM unless noted 2.1%

CCOC(=O)/C(SC#N)=C(/N)N1CCCC1
inactive: [1] -12.2% | [2]; at 50.0 µM unless noted -4% | [3]; at 50.0 µM unless noted 9.95% | [4]; at 50.0 µM unless noted 0.75% | [5]; at 50.0 µM unless noted -14.2%

COc1c(OC(C)=O)c(OC(C)=O)cc2c1-c1ccc(SC)c(=O)cc1C(NC(C)=O)CC2 (configuration not stated)
inactive: [1] 23.2% | [2]; at 50.0 µM unless noted -28.8% | [3]; at 50.0 µM unless noted -24.6% | [4]; at 50.0 µM unless noted -33.8%

CCC(CC)NC(CC)COC(=O)c1ccc(N)cc1 (configuration not stated)
inactive: [1] 8.4% | [2]; at 50.0 µM unless noted -0.05% | [3]; at 50.0 µM unless noted -0.5% | [4]; at 50.0 µM unless noted 5.8% | [5]; at 50.0 µM unless noted -4.9%

CCN(CC)C(=O)/C=C/c1ccccc1
inactive: [1] -54.9% | [2]; at 50.0 µM unless noted -6.05% | [3]; at 50.0 µM unless noted -33.2% | [4]; at 50.0 µM unless noted 1.7% | [5]; at 50.0 µM unless noted -14.8%

CC1(c2nc3ccccc3[nH]2)CCC(C(N)=O)C(C)(C)O1 (configuration not stated)
inactive: [1] 1.5% | [2]; at 50.0 µM unless noted -19.8% | [3]; at 50.0 µM unless noted -2.55% | [4]; at 50.0 µM unless noted -16.9% | [5]; at 50.0 µM unless noted -10.6%

COc1cc(C)cc(C(=O)O)c1
inactive: [1] -1.85% | [2]; at 50.0 µM unless noted 7.3% | [3]; at 50.0 µM unless noted -52.4% | [4]; at 50.0 µM unless noted -10% | [5]; at 50.0 µM unless noted -2.7%

O=C(Nc1nncs1)c1cnccn1
inactive: [1] -1.85% | [2]; at 50.0 µM unless noted 14.2% | [3]; at 50.0 µM unless noted -3.15% | [4]; at 50.0 µM unless noted 11.3% | [5]; at 50.0 µM unless noted -71.5%

COC(=O)C1(c2ccccc2)N=C(c2ccc(C)cc2)ON1c1ccccc1 (configuration not stated)
inactive: [1] -5.95% | [2]; at 50.0 µM unless noted -7.85% | [3]; at 50.0 µM unless noted 12.7% | [4]; at 50.0 µM unless noted -1% | [5]; at 50.0 µM unless noted 10.1%

CC(C)(C)NC(=O)C(Br)c1ccccc1 (configuration not stated)
inactive: [1] 0.05% | [2]; at 50.0 µM unless noted 33.8% | [3]; at 50.0 µM unless noted -2.25% | [4]; at 50.0 µM unless noted 54.1% | [5]; at 50.0 µM unless noted 16%

Cc1ccc(C)n1CCCCCCCn1c(C)ccc1C
inactive: [1] -24.7% | [2]; at 50.0 µM unless noted 5.15% | [3]; at 50.0 µM unless noted -22.8% | [4]; at 50.0 µM unless noted 25.1% | [5]; at 50.0 µM unless noted -9.8%

Nc1cccc2c1nc(NCCO)c1ccccc12
inactive: [1] 23.8% | [2]; at 50.0 µM unless noted -15.6% | [3]; at 50.0 µM unless noted -4.5% | [4]; at 50.0 µM unless noted 10.7% | [5]; at 50.0 µM unless noted 49.1%

Nc1ccc(S(=O)(=O)Nc2cc(C(F)(F)F)cc(C(F)(F)F)c2)cc1
inactive: [1] 12.9% | [2]; at 50.0 µM unless noted 28.6% | [3]; at 50.0 µM unless noted 41.6% | [4]; at 50.0 µM unless noted 10.7% | [5]; at 50.0 µM unless noted 32%

CC1CCCCN1Cc1ccccc1COC(=O)c1ccc([N+](=O)[O-])cc1Cl (configuration not stated)
inactive: [1] 41.1% | [2]; at 50.0 µM unless noted 49.9% | [3]; at 50.0 µM unless noted 8.85% | [4]; at 50.0 µM unless noted 21.4% | [5]; at 50.0 µM unless noted -3.6%

CCc1ccc(-c2cc(-c3ccc(CC)cc3)cc(-c3ccc(CC)cc3)c2)cc1
inactive: [1] 20.1% | [2]; at 50.0 µM unless noted -18.9% | [3]; at 50.0 µM unless noted 0.3% | [4]; at 50.0 µM unless noted -4.7% | [5]; at 50.0 µM unless noted 7.95%

CCOC(=O)c1c(C(=O)OCC)c2cccn2c2c1cnn2-c1ccccc1
inactive: [1] -0.85% | [6]; at 50.0 µM unless noted 1.65% | [2]; at 50.0 µM unless noted 5.1% | [4]; at 50.0 µM unless noted -20.8% | [5]; at 50.0 µM unless noted -2.55%

N#Cc1[nH]c(=O)n(-c2ccc([N+](=O)[O-])cc2)c1N
inactive: [1] -29.4% | [2]; at 50.0 µM unless noted -25.1% | [3]; at 50.0 µM unless noted -1.7% | [4]; at 50.0 µM unless noted -12.1% | [5]; at 50.0 µM unless noted -39.9%

COc1ccc(C(=O)/C=C/c2ccc(OCC#N)cc2)cc1OC
inactive: [1] -39.5% | [2]; at 50.0 µM unless noted -38.5% | [3]; at 50.0 µM unless noted -30.2% | [4]; at 50.0 µM unless noted -33% | [5]; at 50.0 µM unless noted -54.1%

CCCCCCNC(=O)CCN(C(=O)O)S(=O)(=O)c1ccc(NC(=O)c2ccccc2)cc1
inactive: [6]; at 50.0 µM unless noted -3.45% | [2]; at 50.0 µM unless noted 8.6% | [3]; at 50.0 µM unless noted 17.7% | [4]; at 50.0 µM unless noted 7.4% | [5]; at 50.0 µM unless noted -1.45%

O=C(NCCNC(=O)C(Br)(Br)Br)C(Br)(Br)Br
inactive: [6]; at 50.0 µM unless noted 53.5% | [2]; at 50.0 µM unless noted 58% | [3]; at 50.0 µM unless noted 44.7% | [4]; at 50.0 µM unless noted 69.5%
active: [5]; at 50.0 µM unless noted 72.8%

COc1ccccc1NC(=O)C1=C(C)NC(C)=C(C(=O)Nc2ccccc2OC)C1c1ccccc1F
inactive: [6]; at 50.0 µM unless noted 5.35% | [2]; at 50.0 µM unless noted 17.1% | [3]; at 50.0 µM unless noted 16% | [4]; at 50.0 µM unless noted -1.05% | [5]; at 50.0 µM unless noted 15.7%

CCCCCCCCCCNC(=O)CI
active: [6]; [8] 99% | [2]; [8] 99% | [4]; [8] 100% | [5]; [8] 98%
inactive: [6]; [7] 7% | [2]; [7] 24% | [3]; [7] 10% | [3]; [8] 42% | [4]; [7] 14% | [5]; [7] 8%

CC1CN=C(N(C(=O)Nc2ccccc2)C2CCCCC2)S1 (configuration not stated)
inactive: [6]; at 50.0 µM unless noted -8.9% | [2]; at 50.0 µM unless noted -60.1% | [3]; at 50.0 µM unless noted 5.35% | [4]; at 50.0 µM unless noted -4.3% | [5]; at 50.0 µM unless noted -20%

Cc1nc2c(cnn2C)c(=O)n1C(C)C
inactive: [6]; at 50.0 µM unless noted -0.3% | [2]; at 50.0 µM unless noted 3.8% | [3]; at 50.0 µM unless noted -6.5% | [4]; at 50.0 µM unless noted -11.3% | [5]; at 50.0 µM unless noted 3.4%

Cc1ccc(Nc2cc(C(=O)O)c(Nc3ccc(C)cc3)cc2C(=O)O)cc1
inactive: [6]; at 50.0 µM unless noted -10.6% | [2]; at 50.0 µM unless noted 12.3% | [3]; at 50.0 µM unless noted 33.4% | [4]; at 50.0 µM unless noted 7.85% | [5]; at 50.0 µM unless noted 6.9%

ClCCCN(CCCCl)c1ccc(C=Nc2cccc(Cl)c2)c(Cl)c1
active: [6]; at 50.0 µM unless noted 76.6% | [2]; at 50.0 µM unless noted 95.5% | [3]; at 50.0 µM unless noted 85.2% | [4]; at 50.0 µM unless noted 81.5%

COc1cccc(-c2cc(=O)c3cc(C)cnc3[nH]2)c1
inactive: [6]; at 50.0 µM unless noted 3.85% | [2]; at 50.0 µM unless noted 4.05% | [3]; at 50.0 µM unless noted -2.4% | [4]; at 50.0 µM unless noted 18.8% | [5]; at 50.0 µM unless noted -13.2%

Nc1nc(=S)c2c(ncn2CCO)[nH]1
inactive: [6]; at 50.0 µM unless noted -32.2% | [2]; at 50.0 µM unless noted 15.3% | [3]; at 50.0 µM unless noted 3.4% | [4]; at 50.0 µM unless noted -16.1% | [5]; at 50.0 µM unless noted 3.85%

ClC1=C(Cl)C(Cl)(Cl)c2c3c(c4c(c21)C(Cl)(Cl)C(Cl)=C4Cl)C(Cl)(Cl)C(Cl)=C3Cl
inactive: [6]; at 50.0 µM unless noted 17.1% | [2]; at 50.0 µM unless noted 5.15% | [3]; at 50.0 µM unless noted -53.8% | [4]; at 50.0 µM unless noted 9.1% | [5]; at 50.0 µM unless noted 7.45%

COc1ccc(C(=O)Oc2ccccc2C(C)=O)cc1
inactive: [6]; at 50.0 µM unless noted -7.05% | [2]; at 50.0 µM unless noted 0.7% | [3]; at 50.0 µM unless noted -24.6% | [4]; at 50.0 µM unless noted -5.6% | [5]; at 50.0 µM unless noted -12.8%

O=C(CCc1ccccc1)On1nnc2ccccc2c1=O
inactive: [6]; at 50.0 µM unless noted -14.2% | [2]; at 50.0 µM unless noted -29.8% | [3]; at 50.0 µM unless noted 9.9% | [4]; at 50.0 µM unless noted -14.6% | [5]; at 50.0 µM unless noted -29.1%

COc1cccc(Br)n1
inactive: [1] -4.15% | [2]; at 50.0 µM unless noted 6.95% | [3]; at 50.0 µM unless noted 15.1% | [5]; at 50.0 µM unless noted 26.9%

O=C1c2cccc3c([N+](=O)[O-])ccc(c23)C(=O)N1Cc1cccnc1
active: [6]; at 50.0 µM unless noted 99.7% | [2]; at 50.0 µM unless noted 99.5% | [3]; at 50.0 µM unless noted 99.3% | [4]; at 50.0 µM unless noted 99.3% | [5]; at 50.0 µM unless noted 99.4%
